The record followed here is PubChem BioAssay AID623868 (Vanderbilt High Throughput Screening Facility, 2012).

Screen size: about 2,100 compounds; about 760 (36%) were called active.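 The calls were made as follows: active = thallium-flux fluorescence traces judged by eye to show enhanced or reduced glutamate response, manual score 1 or -1, so both directions (some results past the limit were not filed as active); inactive = the rest, including fluorescent or raised-baseline compounds.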 The list is a sample of the results.

This experiment in a line: non-GIRK thallium flux modulation in mGlu8 cells, confirmation, counter-screen for GIRK activator project, cell-based, HEK-293 rmGlu8, no GIRK (AID 623868).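 Also: extra codes mark interference with 3 for fluorescent and 4 for baseline rise.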 Conditions: thallium flux fluorescence, at 10 µM, actives lie on both sides, codes: 1 enhancer, -1 blocker, 0 none, thallium stimulus containing EC20 glutamate. In general terms: Counterscreens check selectivity or assay interference.
For the molecule `COc1cc(/C=C2\S/C(=N/S(=O)(=O)c3ccc(C)cc3)NC2=O)c([N+](=O)[O-])cc1OC`, the manual score is 0 (inactive). Take `CCc1nnc(NS(=O)(=O)c2ccc(NC(=S)NC(=O)c3ccccc3)cc2)s1`: the manual score was 0 (inactive). As for `CCCCn1c(=O)[nH]c2nc3cc(N)ccc3nc2c1=O`, the manual score is 3 (inactive).

As for `COc1ccc(/C=C/C(=O)c2cc(Br)ccc(=O)c2O)cc1`, the manual score was 1 (active). The same measure for `CC1(c2ccccc2)CC(C)(C)N2C(=O)/C(=C3\SC(=S)NC3=O)c3cccc1c32` (stereo not given): 1 (active); for `O=C(NCCSc1c[nH]c2ccccc12)c1ccco1`: 0 (inactive); for `CCCCN(C)CC(O)Cn1cc(/C=C/C(=O)c2cccs2)c2ccccc21` (stereo not given): 3 (inactive). Then `O=C(N/C(=N\O)c1ccccc1)Nc1ccc(Cl)cc1`, with 0 (inactive). In the case of `C/C(=N\NC(=S)NC(C)C)c1ccc(Cl)s1`, the manual score is 1 (active). Then `CCCN(CCC)C(=S)NC(=O)c1ccc(-c2ccccc2)cc1`, with 1 (active); and `O=C(OCCN1C(=O)c2cccc3c(N4CCOCC4)ccc(c23)C1=O)c1cccc(Cl)c1`, with 3 (inactive). Turning to `COC(=O)c1[nH]c2ccc(C)cc2c1NC(=O)CCN1CCN(Cc2ccc3c(c2)OCO3)CC1`, the manual score is 0 (inactive). The same measure for `O=c1[nH]c2ccc(Cl)cc2c(=O)n1Cc1ccco1`: 0 (inactive); for `COCCCN1C(=O)C(=O)/C(=C(/O)c2ccc(C)cc2)C1c1ccccc1` (stereo not given): -1 (active). The same measure for `O=C(Nc1nnc(-c2ccccc2Cl)o1)c1nc2ccccc2s1`: 1 (active). As for `CCOC(=O)c1cc(-c2ccc(Cl)cc2)nc2c1c(C)nn2CCC#N`, the manual score is 0 (inactive). Turning to `O=C1C(Cl)=C(N2CCOCC2)C(=O)N1c1cccc(Cl)c1`, the manual score is 0 (inactive). The same measure for `O=C(CSc1cccc2cccc(Cl)c12)NCc1cccs1`: 0 (inactive); for `Cc1cc(NC(=O)c2ccccc2Oc2ccccc2)no1`: -1 (active). As for `Cc1cc(C)n(-c2ccc(C(=O)OCC(=O)Nc3ccc(Cl)c(S(=O)(=O)N(C)C)c3)cc2)n1`, the manual score was 0 (inactive). Then `Clc1ccccc1-c1nnc2sc(CCc3ccccc3)nn12`, with 0 (inactive); and `CCN(CC)CCn1c(=S)[nH]c2cc(Cl)ccc2c1=O`, with 0.5 (inactive). Then `CCc1cc(C(=O)NNC(=S)Nc2cc(C)ccc2C)cs1`, with 1 (active); and `CC(c1ccco1)N(C(=O)c1ccccc1NS(=O)(=O)c1cc([N+](=O)[O-])ccc1Cl)c1ccccn1` (stereo not given), with 1 (active); and `CCCCn1c(SCC(=O)Nc2ccc(OC)cc2)nc2ccc(N3CCOCC3)cc2c1=O`, with 0 (inactive).

Turning to `COc1ccc(/C=N/n2c(-c3cccs3)n[nH]c2=S)cc1`, the manual score is 1 (active). With `Cc1ccc(-c2[nH]nc3c2C(c2ccoc2)C(C#N)=C(N)O3)cc1C` (stereo not given), the manual score was 0 (inactive).

For `COc1ccc(/C(C)=N/NC(=S)NCc2ccco2)cc1`, the manual score was 1 (active). The same measure for `CCCN1CCC(NC(=O)Nc2ccc(F)cc2F)CC1`: 0 (inactive). Take `CSc1ccc(S(=O)(=O)NCc2ccccc2Cl)cc1`: the manual score was 0 (inactive).
